Data: ChEMBL document CHEMBL1961873, “Compounds: GSK PKIS; Assays: Nanosyn kinase panel” (2012)
Values joined by “and” are separate entries in the source; they are usually repeats but may differ in a detail not shown here. Equal entries are not always repeated.

Legend:
[1] = molecular target: Mast/stem cell growth factor receptor Kit (Homo sapiens) (UniProt P10721); details: at 1 µM
[2] = system: Mast/stem cell growth factor receptor Kit (Homo sapiens), P10721 [D816V]; details: at 0.1 µM
[3] = system: Mast/stem cell growth factor receptor Kit (Homo sapiens), P10721 [D816V]; details: at 1 µM
[4] = system: Mast/stem cell growth factor receptor Kit (Homo sapiens), P10721 [T670I]; details: at 0.1 µM
[5] = system: Mast/stem cell growth factor receptor Kit (Homo sapiens), P10721 [T670I]; details: at 1 µM
[6] = system: Mast/stem cell growth factor receptor Kit (Homo sapiens), P10721 [V560G]; details: at 0.1 µM
[7] = system: Mast/stem cell growth factor receptor Kit (Homo sapiens), P10721 [V560G]; details: at 1 µM
[8] = molecular target: Tyrosine-protein kinase Lck (Homo sapiens) (UniProt P06239); details: at 0.1 µM
[9] = molecular target: Tyrosine-protein kinase Lck (Homo sapiens) (UniProt P06239); details: at 1 µM
[10] = molecular target: Leukocyte tyrosine kinase receptor (Homo sapiens) (UniProt P29376); details: at 0.1 µM
[11] = molecular target: Leukocyte tyrosine kinase receptor (Homo sapiens) (UniProt P29376); details: at 1 µM
[12] = molecular target: Tyrosine-protein kinase Lyn (Homo sapiens) (UniProt P07948); details: at 0.1 µM
[13] = molecular target: Tyrosine-protein kinase Lyn (Homo sapiens) (UniProt P07948); details: at 1 µM
[14] = molecular target: Tyrosine-protein kinase Lyn (Homo sapiens) (UniProt P07948); details: at 0.1 µM; remark: listed apart in the source
[15] = molecular target: Tyrosine-protein kinase Lyn (Homo sapiens) (UniProt P07948); details: at 1 µM; remark: listed apart in the source
[16] = molecular target: T1, Tyrosine-protein kinase Mer (Homo sapiens) (UniProt Q12866); details: at 0.1 µM
T1 sequence (whole entry): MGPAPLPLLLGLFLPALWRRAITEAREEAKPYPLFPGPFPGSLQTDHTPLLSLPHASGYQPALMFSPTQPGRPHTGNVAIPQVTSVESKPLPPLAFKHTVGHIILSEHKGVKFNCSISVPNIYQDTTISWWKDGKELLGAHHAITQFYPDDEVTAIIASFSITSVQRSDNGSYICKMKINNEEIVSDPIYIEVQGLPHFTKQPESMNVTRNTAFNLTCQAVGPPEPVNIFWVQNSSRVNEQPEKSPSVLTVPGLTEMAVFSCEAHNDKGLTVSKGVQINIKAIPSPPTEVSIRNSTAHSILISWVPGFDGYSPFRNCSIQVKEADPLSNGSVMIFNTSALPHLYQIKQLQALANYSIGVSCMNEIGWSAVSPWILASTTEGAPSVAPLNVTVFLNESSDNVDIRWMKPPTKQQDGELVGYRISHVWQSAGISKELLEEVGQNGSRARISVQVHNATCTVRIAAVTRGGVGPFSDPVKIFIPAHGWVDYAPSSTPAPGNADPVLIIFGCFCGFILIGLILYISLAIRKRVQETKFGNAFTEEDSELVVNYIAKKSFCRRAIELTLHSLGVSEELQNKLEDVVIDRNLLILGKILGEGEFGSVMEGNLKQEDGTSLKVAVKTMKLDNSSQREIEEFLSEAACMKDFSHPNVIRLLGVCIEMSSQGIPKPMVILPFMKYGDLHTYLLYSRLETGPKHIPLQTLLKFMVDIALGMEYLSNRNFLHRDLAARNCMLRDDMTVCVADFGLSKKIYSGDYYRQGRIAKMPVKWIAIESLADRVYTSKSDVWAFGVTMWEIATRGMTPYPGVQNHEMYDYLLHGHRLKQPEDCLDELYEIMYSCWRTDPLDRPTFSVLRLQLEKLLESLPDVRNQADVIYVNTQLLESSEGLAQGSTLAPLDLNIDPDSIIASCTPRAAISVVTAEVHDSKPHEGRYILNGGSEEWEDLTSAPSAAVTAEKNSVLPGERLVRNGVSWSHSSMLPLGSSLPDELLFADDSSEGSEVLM

[17] = molecular target: T1, Tyrosine-protein kinase Mer (Homo sapiens); details: at 1 µM
[18] = molecular target: Hepatocyte growth factor receptor (Homo sapiens) (UniProt P08581); details: at 0.1 µM
[19] = molecular target: Hepatocyte growth factor receptor (Homo sapiens) (UniProt P08581); details: at 1 µM
[20] = molecular target: T2, Muscle, skeletal receptor tyrosine-protein kinase (Homo sapiens) (UniProt O15146); details: at 0.1 µM;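 further: values are mean inhibition of MuSK from the GSK PKIS kinase screening panel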
T2 sequence (whole entry): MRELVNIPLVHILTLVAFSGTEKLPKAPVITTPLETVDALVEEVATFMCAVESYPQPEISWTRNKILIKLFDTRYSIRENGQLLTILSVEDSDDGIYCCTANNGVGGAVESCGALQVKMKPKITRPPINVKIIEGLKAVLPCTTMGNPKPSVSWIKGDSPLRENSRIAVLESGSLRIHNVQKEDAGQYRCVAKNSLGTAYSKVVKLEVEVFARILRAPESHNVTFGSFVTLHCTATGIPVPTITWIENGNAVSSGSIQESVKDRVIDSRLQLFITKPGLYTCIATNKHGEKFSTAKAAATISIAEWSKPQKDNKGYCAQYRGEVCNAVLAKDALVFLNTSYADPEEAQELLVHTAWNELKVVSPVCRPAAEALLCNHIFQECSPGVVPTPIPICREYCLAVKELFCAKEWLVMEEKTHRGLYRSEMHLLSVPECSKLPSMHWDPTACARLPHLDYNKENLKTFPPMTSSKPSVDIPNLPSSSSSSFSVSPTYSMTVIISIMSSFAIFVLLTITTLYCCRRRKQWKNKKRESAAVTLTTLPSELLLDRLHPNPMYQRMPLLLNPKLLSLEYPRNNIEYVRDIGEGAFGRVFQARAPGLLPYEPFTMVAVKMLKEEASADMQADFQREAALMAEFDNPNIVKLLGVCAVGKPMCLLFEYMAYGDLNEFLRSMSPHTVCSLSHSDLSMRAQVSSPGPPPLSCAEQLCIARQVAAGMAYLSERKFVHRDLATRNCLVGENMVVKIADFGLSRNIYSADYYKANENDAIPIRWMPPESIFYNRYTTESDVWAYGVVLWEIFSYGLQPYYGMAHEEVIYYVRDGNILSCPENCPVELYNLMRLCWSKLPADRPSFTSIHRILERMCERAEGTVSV

Mast/stem cell growth factor receptor Kit (Homo sapiens), P10721 [T670I], sequence (P10721 whole entry T670I): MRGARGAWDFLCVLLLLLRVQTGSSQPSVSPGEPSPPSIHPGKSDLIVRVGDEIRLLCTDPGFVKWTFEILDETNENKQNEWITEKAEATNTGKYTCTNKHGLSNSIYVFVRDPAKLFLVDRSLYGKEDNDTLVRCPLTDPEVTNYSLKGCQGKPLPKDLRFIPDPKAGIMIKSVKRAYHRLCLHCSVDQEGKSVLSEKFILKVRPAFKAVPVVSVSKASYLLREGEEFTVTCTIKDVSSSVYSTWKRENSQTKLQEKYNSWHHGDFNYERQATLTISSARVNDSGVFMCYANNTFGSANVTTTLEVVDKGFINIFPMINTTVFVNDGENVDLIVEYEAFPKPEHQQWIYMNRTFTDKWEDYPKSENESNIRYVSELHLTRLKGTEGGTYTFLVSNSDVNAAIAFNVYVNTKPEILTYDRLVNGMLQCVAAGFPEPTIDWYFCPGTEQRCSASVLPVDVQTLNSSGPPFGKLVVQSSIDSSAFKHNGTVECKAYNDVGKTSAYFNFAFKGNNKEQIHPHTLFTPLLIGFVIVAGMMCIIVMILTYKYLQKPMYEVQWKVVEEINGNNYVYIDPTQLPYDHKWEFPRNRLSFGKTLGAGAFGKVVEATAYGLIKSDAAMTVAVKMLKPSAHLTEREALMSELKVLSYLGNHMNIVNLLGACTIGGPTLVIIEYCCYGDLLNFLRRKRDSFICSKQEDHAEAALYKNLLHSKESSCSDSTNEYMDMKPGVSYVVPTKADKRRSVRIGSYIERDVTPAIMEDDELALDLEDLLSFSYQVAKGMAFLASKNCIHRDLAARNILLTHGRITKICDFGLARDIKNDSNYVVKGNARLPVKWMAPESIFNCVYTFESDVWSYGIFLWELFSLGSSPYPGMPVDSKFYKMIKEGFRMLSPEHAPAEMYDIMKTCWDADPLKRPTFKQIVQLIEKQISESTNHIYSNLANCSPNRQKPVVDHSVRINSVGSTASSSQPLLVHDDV
Hepatocyte growth factor receptor (Homo sapiens), sequence (P08581 whole entry): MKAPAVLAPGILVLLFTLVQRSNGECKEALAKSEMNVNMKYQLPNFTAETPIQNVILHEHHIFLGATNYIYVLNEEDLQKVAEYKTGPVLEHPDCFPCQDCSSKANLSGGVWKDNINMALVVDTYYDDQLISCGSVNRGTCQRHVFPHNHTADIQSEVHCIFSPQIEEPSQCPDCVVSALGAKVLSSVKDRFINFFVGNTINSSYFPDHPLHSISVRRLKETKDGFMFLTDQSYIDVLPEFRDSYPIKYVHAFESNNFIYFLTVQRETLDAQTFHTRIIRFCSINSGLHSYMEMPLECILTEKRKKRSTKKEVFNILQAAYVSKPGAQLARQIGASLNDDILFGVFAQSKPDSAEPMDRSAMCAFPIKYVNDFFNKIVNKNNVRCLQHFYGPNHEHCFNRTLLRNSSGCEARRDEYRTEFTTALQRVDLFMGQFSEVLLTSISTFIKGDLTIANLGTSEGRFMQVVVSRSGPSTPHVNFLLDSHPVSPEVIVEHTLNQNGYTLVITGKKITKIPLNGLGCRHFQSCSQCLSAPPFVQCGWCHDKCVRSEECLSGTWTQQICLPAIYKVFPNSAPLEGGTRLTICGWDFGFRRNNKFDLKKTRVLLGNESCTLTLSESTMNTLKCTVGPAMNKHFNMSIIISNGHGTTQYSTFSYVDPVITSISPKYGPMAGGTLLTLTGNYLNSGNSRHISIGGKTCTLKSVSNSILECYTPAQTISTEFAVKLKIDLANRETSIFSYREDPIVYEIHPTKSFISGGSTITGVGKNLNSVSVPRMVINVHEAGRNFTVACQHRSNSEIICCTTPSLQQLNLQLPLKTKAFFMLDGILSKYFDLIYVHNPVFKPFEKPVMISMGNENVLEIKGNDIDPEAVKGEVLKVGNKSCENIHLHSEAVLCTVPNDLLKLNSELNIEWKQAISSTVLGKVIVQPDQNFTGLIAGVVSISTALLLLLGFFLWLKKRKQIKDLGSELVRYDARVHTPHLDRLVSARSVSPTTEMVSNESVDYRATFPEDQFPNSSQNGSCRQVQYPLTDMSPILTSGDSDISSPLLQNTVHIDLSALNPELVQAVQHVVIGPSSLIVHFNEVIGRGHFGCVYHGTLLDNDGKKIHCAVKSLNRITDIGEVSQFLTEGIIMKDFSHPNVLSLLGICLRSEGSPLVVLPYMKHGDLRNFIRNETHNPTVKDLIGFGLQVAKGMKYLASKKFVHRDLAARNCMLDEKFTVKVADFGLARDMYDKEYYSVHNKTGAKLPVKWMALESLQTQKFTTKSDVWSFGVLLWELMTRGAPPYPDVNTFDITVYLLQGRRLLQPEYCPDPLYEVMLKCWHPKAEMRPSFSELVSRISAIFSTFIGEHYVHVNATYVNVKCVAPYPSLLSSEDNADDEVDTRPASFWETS
Tyrosine-protein kinase Lck (Homo sapiens), sequence (P06239 2-509 limits assumed): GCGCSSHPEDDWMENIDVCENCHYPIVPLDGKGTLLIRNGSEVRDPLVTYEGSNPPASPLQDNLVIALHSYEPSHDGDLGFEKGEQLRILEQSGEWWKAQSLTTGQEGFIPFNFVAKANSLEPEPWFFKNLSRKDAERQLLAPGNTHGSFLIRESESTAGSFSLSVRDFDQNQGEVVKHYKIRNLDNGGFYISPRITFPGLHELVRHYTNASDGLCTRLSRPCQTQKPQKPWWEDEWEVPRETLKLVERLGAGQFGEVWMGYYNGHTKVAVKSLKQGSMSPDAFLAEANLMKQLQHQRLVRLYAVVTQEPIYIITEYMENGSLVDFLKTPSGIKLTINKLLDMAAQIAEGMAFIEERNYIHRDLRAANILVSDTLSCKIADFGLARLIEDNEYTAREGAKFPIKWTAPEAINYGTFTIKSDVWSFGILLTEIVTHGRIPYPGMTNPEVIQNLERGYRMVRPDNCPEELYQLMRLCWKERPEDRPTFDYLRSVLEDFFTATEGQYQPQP
Mast/stem cell growth factor receptor Kit (Homo sapiens), sequence (P10721 whole entry): as the sequence (P10721 whole entry T670I) above, with I670T counted along it
Leukocyte tyrosine kinase receptor (Homo sapiens), sequence (P29376 whole entry): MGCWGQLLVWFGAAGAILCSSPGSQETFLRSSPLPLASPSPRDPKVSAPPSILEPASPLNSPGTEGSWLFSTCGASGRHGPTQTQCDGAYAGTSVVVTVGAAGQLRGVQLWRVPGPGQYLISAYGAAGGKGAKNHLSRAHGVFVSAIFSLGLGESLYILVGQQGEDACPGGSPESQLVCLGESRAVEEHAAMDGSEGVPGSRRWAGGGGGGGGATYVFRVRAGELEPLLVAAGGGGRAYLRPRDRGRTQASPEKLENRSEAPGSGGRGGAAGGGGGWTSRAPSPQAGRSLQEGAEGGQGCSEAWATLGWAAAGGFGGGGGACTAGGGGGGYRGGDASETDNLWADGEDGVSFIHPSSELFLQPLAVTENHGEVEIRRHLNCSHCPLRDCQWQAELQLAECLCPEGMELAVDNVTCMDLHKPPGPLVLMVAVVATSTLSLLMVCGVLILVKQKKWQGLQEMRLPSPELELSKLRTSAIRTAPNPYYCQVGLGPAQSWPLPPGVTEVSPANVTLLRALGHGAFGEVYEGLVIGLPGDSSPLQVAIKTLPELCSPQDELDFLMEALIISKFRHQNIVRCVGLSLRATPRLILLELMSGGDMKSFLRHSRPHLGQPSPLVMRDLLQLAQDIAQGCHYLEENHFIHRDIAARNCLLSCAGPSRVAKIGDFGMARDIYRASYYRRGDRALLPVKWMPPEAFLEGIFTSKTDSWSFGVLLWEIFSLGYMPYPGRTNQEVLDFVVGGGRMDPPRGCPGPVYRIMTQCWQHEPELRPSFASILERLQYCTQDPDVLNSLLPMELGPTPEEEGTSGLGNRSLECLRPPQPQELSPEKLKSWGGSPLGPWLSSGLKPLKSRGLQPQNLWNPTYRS
Mast/stem cell growth factor receptor Kit (Homo sapiens), P10721 [V560G], sequence (P10721 whole entry V560G): as the sequence (P10721 whole entry T670I) above, with V560G, I670T counted along it
Tyrosine-protein kinase Lyn (Homo sapiens), sequence (P07948 2-512 limits assumed): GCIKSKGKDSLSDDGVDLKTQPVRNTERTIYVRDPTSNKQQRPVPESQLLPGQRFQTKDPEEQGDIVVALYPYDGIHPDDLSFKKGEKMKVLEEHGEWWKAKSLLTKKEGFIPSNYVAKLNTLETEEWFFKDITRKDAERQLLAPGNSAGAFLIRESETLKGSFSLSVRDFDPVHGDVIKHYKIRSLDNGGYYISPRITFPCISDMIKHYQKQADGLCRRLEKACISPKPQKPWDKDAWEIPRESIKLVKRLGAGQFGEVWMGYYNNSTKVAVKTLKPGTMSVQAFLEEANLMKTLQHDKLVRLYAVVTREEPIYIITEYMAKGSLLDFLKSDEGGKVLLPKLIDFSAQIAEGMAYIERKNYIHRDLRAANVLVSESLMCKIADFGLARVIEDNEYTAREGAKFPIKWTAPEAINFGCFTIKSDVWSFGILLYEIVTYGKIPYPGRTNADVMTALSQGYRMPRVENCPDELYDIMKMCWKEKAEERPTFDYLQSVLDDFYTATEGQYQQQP
Mast/stem cell growth factor receptor Kit (Homo sapiens), P10721 [D816V], sequence (P10721 whole entry D816V): as the sequence (P10721 whole entry T670I) above, with I670T, D816V counted along it

Structure (SMILES)	inhibition [1]	inhibition [2]	inhibition [3]	inhibition [4]	inhibition [5]	inhibition [6]	inhibition [7]	inhibition [8]	inhibition [9]	inhibition [10]	inhibition [11]	inhibition [12]	inhibition [13]	inhibition [14]	inhibition [15]	inhibition [16]	inhibition [17]	inhibition [18]	inhibition [19]	inhibition [20]
Nc1nccc(-c2c(-c3ccc(F)cc3)ncn2C2CCNCC2)n1	-2.8% and 0.85%	13% and -2.76%	1.63% and 3.54%	-2.81% and 0.49%	-3.42% and -0.01%	1.31% and 1.87%	3.68% and 1.62%	1.27% and 4.01%	14.3% and 17.1%	-2.04% and 0.7%	-1.33% and 1.18%	-0.63% and 1.67%	9.44% and 9.35%	-1.82% and 1.01%	7.55% and 6.33%	0.83% and 0.35%	2.87% and 1.44%	-2.37% and 2.87%	-2.98% and 4.72%	-3.15% and 1.87%
NS(=O)(=O)c1cccc(N/C=C2\C(=O)Nc3ccccc32)c1	63.9%	3.62%	2.43%	6.57%	45.2%	-0.34%	8.83%	2.31%	6.78%	3.74%	10.6%	5.77%	11.6%	3.69%	8.12%	3.46%	8.24%	4.45%	6.92%	4.44%
COC(=O)Nc1nc2ccc(Oc3ccc(NC(=O)Nc4cc(C(F)(F)F)ccc4F)cc3)cc2s1	73.9%	-1.16%	-0.29%	14.4%	46.7%	19.8%	73.7%	15.2%	47.1%	1.83%	2.2%	28.7%	70.5%	22.6%	66.5%	0.03%	4.8%	9.69%	34.6%	76.3%
COc1cc(N2CCN(C(C)C)CC2)ccc1Nc1nc(Nc2cccc(F)c2C(=O)O)c2cc[nH]c2n1	8.76%	3.82%	3.22%	2.33%	3.08%	-0.92%	0.71%	1.92%	2.86%	66.4%	91.8%	4.91%	8.65%	3.03%	6.2%	1.01%	4.62%	9.65%	1.52%	4.22%
NC(=O)c1ccc2c(-c3ccnc(NCCCO)n3)c(-c3ccc(F)cc3)nn2c1	25.4%	8.24%	1.86%	4.73%	2.71%	-0.84%	0.77%	2.46%	8.13%	4.67%	6.21%	6.82%	12.1%	4.82%	10.6%	5.01%	14.2%	7.18%	15.1%	3.34%
O=C(O[C@H]1CN[C@H](C#Cc2cc3ncnc(Nc4ccc5c(ccn5Cc5cc(F)ccc5F)c4)c3s2)C1)N1CCOCC1	2.34%	3.87%	3.82%	3.88%	2.88%	-0.88%	-2.32%	2.27%	4.87%	5.27%	4.15%	4.33%	6.23%	2.03%	1.87%	1.34%	3.33%	7.21%	10.8%	2.87%
CC1(C)CC(n2cnc(-c3ccc(F)cc3)c2-c2ccnc(N)n2)CC(C)(C)N1	2.82%	-0.86%	-3.56%	2.5%	1.11%	1.03%	-0.87%	-0.02%	6.94%	1.09%	0.76%	0.33%	2.44%	-0.62%	0.86%	0.86%	3.06%	-5.05%	5.56%	0.69%
